Screening data as filed in PubChem.
The list is not random: actives were taken first. Their share in the collection is about 18%.
PLK1 PBD block: inhibitors of human PLK1 polo-box domain binding; P53350; 360,000 compounds, 2.8% hits; Potency, µM, for inactives: max response, negative = inhibition, usual class: inhibitors; Plk1 PBD binding of FITC phosphopeptide, fluorescence polarization; further: series mostly up to about 57 µM; nearly all actives have a fitted effect of over 65% in size
DT40 TDP1 no CPT: qHTS for Inhibitors of human tyrosyl-DNA phosphodiesterase 1 (TDP1): qHTS in cells in absence of CPT | AID 686978, 2013 | Potency, µM (doses to about 46.2 µM), without a hit: top-dose activity change, negative = growth inhibition, hits mostly inhibitors | 420,000 compounds, 15% hits | DT40 Tdp1-/- hTDP1 cells, no CPT, ATP luminescence, 48 h; further: nearly all actives have a fitted effect of over 55% in size
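Readout: luminescence from CellTiter-Glo after 30 min in the dark at RT. Cells: DT40 Tdp1-/- with stable hTDP1, 400/well. Exposure: compounds alone, ≥48 hr, 37 °C.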
TDP1 block: inhibitors of human tyrosyl-DNA phosphodiesterase TDP1 | recombinant TDP1, AlphaScreen DNA substrate cleavage | Q9NUW8 | 350,000 compounds, 0.28% hits | Potency, µM (series often up to 130 µM), for the others: top-dose activity change, negative = inhibition, most hits filed as inhibitors; further: nearly all actives have a fitted effect of over 40% in size
Target sequence (Q9NUW8 whole entry, looked up): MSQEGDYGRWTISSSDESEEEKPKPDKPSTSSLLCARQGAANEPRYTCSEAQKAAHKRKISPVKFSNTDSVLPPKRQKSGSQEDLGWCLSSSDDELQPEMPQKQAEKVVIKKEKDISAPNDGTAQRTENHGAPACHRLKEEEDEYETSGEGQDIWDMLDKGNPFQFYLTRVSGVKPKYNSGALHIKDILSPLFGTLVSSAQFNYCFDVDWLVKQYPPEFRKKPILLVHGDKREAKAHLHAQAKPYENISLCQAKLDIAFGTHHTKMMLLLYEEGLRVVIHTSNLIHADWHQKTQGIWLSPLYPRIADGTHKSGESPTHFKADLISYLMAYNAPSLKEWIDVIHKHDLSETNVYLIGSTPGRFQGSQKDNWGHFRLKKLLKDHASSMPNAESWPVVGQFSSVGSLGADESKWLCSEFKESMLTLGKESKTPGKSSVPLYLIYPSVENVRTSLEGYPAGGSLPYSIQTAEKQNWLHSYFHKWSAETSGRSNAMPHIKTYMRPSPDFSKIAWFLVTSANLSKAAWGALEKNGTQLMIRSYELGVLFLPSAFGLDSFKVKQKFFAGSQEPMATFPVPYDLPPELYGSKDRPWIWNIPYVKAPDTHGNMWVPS
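Steps: enzyme plus compound, 15 min RT; add biotin/phosphotyrosine-FITC oligonucleotide (15 nM final), react 5 min; add donor/acceptor beads (10 ug/ml final), 10 min; read AlphaScreen. Tdp1 at 1 nM final.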
TDP1 cell CPT: growth inhibition of DT40 Tdp1-/-;hTDP1 cells with camptothecin (screen for TDP1 inhibitors). Potency, µM (series often up to 46.2 µM), for the others: at the highest dose activity change, negative = growth inhibition, usual class: inhibitors. 420,000 compounds, 12% hits. chicken DT40 Tdp1-/-;hTDP1 cells + 20 nM CPT, ATP luminescence, 48 h. AID 686979; further: nearly all actives have a fitted effect of over 55% in size
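Cell growth measured by CellTiter-Glo luminescence after a minimum 48 h, 37 C compound exposure with 20 nM CPT in Tdp1-knockout DT40 cells stably expressing hTDP1, seeded 400/well; qHTS titration format.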
GCN5L2 inh: blocks human GCN5L2 histone acetyltransferase; GCN5L2 HAT assay, ThioGlo1 CoA-SH fluorescence; Potency, µM (titrated, usually from 58.9 µM), inactives show at the top dose activity change, negative = inhibition, hits mostly inhibitors; AID 504327; Q92830; 390,000 compounds, 0.21% hits
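Free CoA generated was detected with ThioGlo1 (50uM) fluorescence at Ex340nm/Em540nm, read immediately and after 20 min at room temperature. Enzyme, 20 nM in HEPES pH 7.5 buffer, saw compounds 15 min before adding 75uM H3(1-25) peptide and 70uM acetyl-CoA.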
VDR inhibitor: blocks the human vitamin D receptor | Potency, µM, for inactives: max response, negative = inhibition, usual class: inhibitors | VDR-SRC2-3 peptide fluorescence polarization, 2 h | 400,000 compounds, 0.93% hits | AID 504847
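VDR–SRC2-3 interaction, FP format. Cmpds 23 nl via pintool, brief spin, 2 h ambient incubation.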
* hit, by the source's call; ? = inconclusive; nt = no result given; ! = not confirmed by another sample; [ ] = another dose, or the depositor's remark. The call rests on the fitted dose curve; in most records, active means well fitted curve in the direction sought with a large enough effect; inconclusive means small, poorly fitted or top-dose-only effect, or another doubt; inactive means no such curve, though single readings can be large; an effect the other way counts as inactive or inconclusive. On the % scale 0 is the no-effect control and ±100 the full control effect; potency means the concentration at half of the fitted maximal effect.

SMILES | PLK1 PBD block | DT40 TDP1 no CPT | TDP1 block | TDP1 cell CPT | GCN5L2 inh | VDR inhibitor
Cc1ccsc1C(=O)N1CCC1(C)C(=O)NS(=O)(=O)c1ccccc1 (stereo unspecified) | -9% | 8% | nt | -8% | nt | nt
C[C@H]1Oc2ccccc2C(=O)C1C(=O)c1ccccc1 (stereo partly specified) | -15% | -23% | nt | 0% | nt | 8%
Cc1ccccc1CN1CCN(C(=O)CC(C)C)CC1 | 3% | 5% | nt | -12% | ? | 6%
O=C1[C@H]2[C@@H](c3ccccc3)N[C@]3(CCCN(Cc4ccc(Br)cc4)C3=O)[C@H]2C(=O)N1Cc1ccccc1 | -11% | 23µM* | nt | ? | nt | nt
Cc1nnc(NCC=Cc2ccccc2)s1 | 2% | -5% | nt | 0% | nt | nt
COc1ccc(OC)c(NC(=O)c2cc(C3CC3)nc3c2c(C)nn3-c2ccc(C)cc2)c1 | nt | ? | 1% | 26µM* | -13% | 8%
Cc1onc(-c2ccccc2Cl)c1C(=O)N(C)C1CCCCC1 | -1% | 3.7µM* | 7% | 4.6µM* | -2% | 19%
O=C(NC1CCCCC1)C(CCc1ccccc1)N1CCOCC1 (stereo unspecified) | 0% | 1% | nt | 5% | nt | nt
CCCCCCc1ccc(N2C[C@H](Cc3ccccc3)[C@@H](CC(=O)Nc3ccccc3)C2=O)cc1 | -12% | ? | nt | ? | 0% | -9%
CCc1ccc(CN(C)C(=O)c2cc(COc3c(F)cccc3F)on2)cc1 | 19µM* | 16µM* | -3% | 23µM* | -3% | -27%
COc1ccc(OC)c(C2C3=C(COC3=O)Nc3cc4c(cc32)OCO4)c1 (stereo unspecified) | -8% | 0.15µM* | 2% | 0.16µM* | -2% | 7%
O=c1c2sc3ccccc3c2n(Cc2cccc(Cl)c2)c(=O)n1Cc1ccc(F)cc1 | nt | 6.5µM* | 6% | 10µM* | -7% | -17%
Cc1ccc(OCC(=O)N/N=C\c2cn(C)c3ccccc23)c([N+](=O)[O-])c1 | -7% | 15µM* | 7% | ? | -7% | 9%
CC(=O)N1CCC(C(=O)N2c3ccccc3N=C(c3ccc4c(c3)OCO4)C2C(=O)Nc2c(C)cccc2C)CC1 (stereo unspecified) | 3% | ? | nt | ? | nt | nt
O=C(N[C@@H](c1ccccc1)[C@H](O)c1ccccc1)[C@@H]1CCCN1C(=O)OCc1ccccc1 | -1% | -13% | 10% | 1% | nt | -26%
O=C(CN(Cc1ccco1)C(=O)CCC(=O)Nc1ccccn1)NCc1ccccc1 | 1% | 12% | 4% | 6% | -2% | -14%
COC(=O)[C@@]1(Cc2ccccc2)[C@H]2C(=O)N(C)C(=O)[C@H]2[C@H]2CN=C(SC)N21 | 0% | -3% | 1%[56.1 µM] | 8% | 0% | 14%
COc1ccc(NC(=O)c2ccc3c(c2)CCN3S(=O)(=O)c2ccccc2)c(OC)c1 | -10% | ? | 2% | ? | -6% | 1%
CCOC(=O)C1CCCN(C(=O)Cn2c(=O)cc(C)c3c(C)nn(C)c32)C1 (stereo unspecified) | nt | ? | 3% | ? | 9% | -2%
O=C(Nc1ccc(Cl)cc1)c1ccc(-n2cncn2)c([N+](=O)[O-])c1 | 2% | 16µM* | 4% | ? | -11% | -22%
Cc1cccc(NC(=S)N(Cc2cccs2)Cc2cc3cc(C)cc(C)c3[nH]c2=O)c1 | 4% | 9.2µM* | 3% | 13µM* | -9% | -10%
CCN(CC)S(=O)(=O)c1ccc(NC(=O)c2ccc(OCC3CCCO3)cc2)cc1 (stereo unspecified) | -1% | 15µM* | 1% | 23µM* | -1% | 9%
CCOC(=O)C1=C(c2ccccc2)Nc2ncnn2C1c1ccc(C(=O)O)cc1 (stereo unspecified) | -5% | -7% | 4% | -22% | 1% | 6%
CCN(CC)CCCNC(=O)c1ccc2c(c1)N(Cc1c(F)cccc1Cl)C(=O)c1ccccc1S2 | nt | 15µM* | -2% | ? | -3% | -14%
COc1cc(/C=C2/C(=O)N(c3ccccc3)N=C2C)ccc1OS(=O)(=O)c1ccccc1 | nt | nt | 1% | nt | 0% | nt
SMILES | PLK1 PBD block | DT40 TDP1 no CPT | TDP1 block | TDP1 cell CPT | GCN5L2 inh | VDR inhibitor
COc1ccc(OC)c(CNC(=O)c2ccc(Sc3ccc(C)cc3)c(N)c2)c1 | nt | 21µM* | 8% | 23µM* | 0% | 1%
CCCCCCCCCCCCN1[C@@H](CC(=O)OC)c2cc(F)cc(F)c2S1(=O)=O | -4% | 18µM* | nt | ? | nt | -15%
Cc1ccc(C(=O)Oc2ccc(/C=C3\C(=N)N4N=C(N5CCOCC5)SC4=NC3=O)cc2)cc1 | 27µM* | -7% | nt | -8% | ? | -27%
Cc1noc(C)c1-c1ccc2ncnc(NCc3ccc(C(F)(F)F)o3)c2c1 | nt | nt | 8% | nt | nt | nt
O=C1C(c2ccc(F)cc2)N(Cc2ccc3c(c2)OCO3)C(=O)CN1C1CCCCC1 (stereo unspecified) | -11% | -24% | 0% | ? | -1% | 0%
COc1ccc2nc(N3CCN(C(=O)C4COc5ccccc5O4)CC3)sc2c1 (stereo unspecified) | -6% | ? | 0% | ? | -9% | -2%
Cc1cc(NC(=O)CS(=O)(=O)c2cn(Cc3ccccc3Cl)c3ccccc23)no1 | -7% | ? | 0% | ? | 1% | -11%
N#CC(c1ccc(O)cc1)N1CCN(C(C#N)c2ccc(O)cc2)CC1 (stereo unspecified) | -10% | -18% | nt | -15% | nt | -2%
Cc1ccccc1NC(=O)CSc1nc2cc3c(cc2cc1C)CCC3 | -8% | 3.7µM* | 6% | 4.6µM* | -1% | 16%
CCCn1c(SCC(=O)N2CCCCC2)nnc1-c1ccccn1 | nt | nt | -2% | nt | -6% | nt
Nc1ccc(N=Nc2ccc(O)cc2)c(N)n1 | 16% | 15µM* | nt | 21µM* | nt | 3%
CCC(C(=O)NC(=O)NC(C)=O)c1ccccc1 (stereo unspecified) | nt | -22% | nt | -11% | nt | nt
COc1cccc(CN(C)C(=O)C(CCSC)NS(=O)(=O)c2ccc3c(c2)OCCO3)c1OC (stereo unspecified) | 0% | 13µM* | -3% | 16µM* | -1% | 20%
COc1ccc2c(c1)c(=O)c(S(=O)(=O)c1ccc(Cl)cc1)cn2Cc1cc(C)ccc1C | nt | ? | 4% | -21% | -4% | 2%
COc1ccc2nc3n(c(=O)c2c1)-c1cc2ccccc2cc1C(=O)NC3Cc1ccccc1 (stereo unspecified) | 4% | 21µM* | nt | ? | nt | nt
O=C(CSc1nnc(Nc2ccccc2F)s1)NC(=O)CN1CCCC1=O | -20% | 4% | 14µM* | -2% | -10% | -10%
CC(C)CN(C(=O)COC(=O)c1ccc2c(c1)NC(=O)CS2)C1CCS(=O)(=O)C1 (stereo unspecified) | 21µM* | -2% | 0% | -27% | -3% | -19%
O=C1NC(=O)/C(=C/c2ccc(-c3cc(C(=O)O)ccc3Cl)o2)S1 | ? | -16% | 32µM* | 1% | -12% | -21%
COc1ccc(CNC(=O)c2cc(-c3cccc(Cl)c3)on2)cc1 | nt | -29% | 8% | ? | 4% | 2%
